20 molecules from PubChem BioAssay (EPA / NIEHS) can be followed below.

The term AC50 denotes the midpoint of the concentration-response curve, whichever way the signal moves.

In one experiment the test system is DIO2 (gene 1734). Nature of the experiment: CCTE_GLTED_hDIO2: CCTE's human Deiodinase 2 (DIO2) Inhibition Assay, Great Lakes Toxicology and Ecology Division (GLTED) Lab (AID 2284050; active = hit-call score of the fitted dose curve at least 0.9, where 1 is the maximum). The method in brief: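 Readout: absorbance from Sandell-Kolthoff detection of free iodide released by human DIO2 during a 3 h incubation with chemical. Cell-free format, n=3; activity fitted relative to DMSO negative control.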

Experiment [1] in a line: CCTE_Shafer_MEA_dev_per_burst_interspike_interval: CCTE's Neural Network Formation Assay for Burst Interspike Interval, Shafer Lab (AID 2284044).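 For AC50: potency for a decrease of within-burst interspike interval below DMSO level.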 A digest of the protocol: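 Readout is the average time between spikes inside single-electrode bursts, taken as a well mean across bursting electrodes. Cortical neurons from rat developed networks on MEA plates under continuous 12-day exposure; recordings on days 5, 7, 9 and 12 were integrated by trapezoidal AUC.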

Experiment [2] in a line: CCTE_Shafer_MEA_dev_burst_duration_mean: CCTE's Neural Network Formation Assay for Mean Burst Duration, Shafer Lab (AID 2284045).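 For AC50: curve fitted for loss meaning shorter burst duration than DMSO.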 A digest of the protocol:
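Mean single-electrode burst duration (first to last spike), averaged over bursting electrodes per well, then integrated as area-under-curve across recordings at days 5, 7, 9 and 12. Rat cortical cultures on MEAs, compound present from plating, refreshed at feeds.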

Experiment [3] is described as follows: CCTE_Shafer_MEA_dev_inter_network_spike_interval_mean: CCTE's Neural Network Formation Assay for Mean Inter-network Spike Interval, Shafer Lab (AID 2284047).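 For AC50: potency for a decrease in mean inter-network spike interval below DMSO.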 The method in brief: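 Primary rat cortical neurons on PEI-coated 48-well MEAs (16 electrodes/well) were exposed from plating day 0 to DIV 12, with dosing renewed at DIV 5 and 9. Recordings at DIV 5, 7, 9, 12 were collapsed by trapezoidal AUC, loss-of-signal fit vs DMSO.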

Experiment [4] is described as follows: CCTE_Shafer_MEA_dev_network_spike_number: CCTE's Neural Network Formation Assay for Number of Network Spikes, Shafer Lab (AID 2284048).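 For AC50: fit as a loss of signal meaning fewer network spikes than DMSO.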 A digest of the protocol: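 Number of network spikes (coordinated firing across electrodes) recorded on days 5, 7, 9 and 12 and summarised as area under the curve. Rat cortical cultures on MEA, continuous compound exposure with full medium/treatment exchange at DIV 5 and 9.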

A short description of experiment [5]: CCTE_Shafer_MEA_dev_network_spike_peak: CCTE's Neural Network Formation Assay for Mean Number of Electrodes in Network Spike, Shafer Lab (AID 2284049).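 For AC50: fitted for loss of signal meaning fewer electrodes in network spikes than DMSO.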 The method in brief: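 Rat cortical primary culture, 1.5 x 10^5 cells/well, 48-well MEA (16 electrodes/well). Dosing day 0 through DIV 12, full media/compound exchange DIV 5, 9. AxIS adaptive spike detection; AUC over days 5/7/9/12; loss-of-signal vs DMSO.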

A short description of experiment [6]: CCTE_Shafer_MEA_dev_spike_duration_mean: CCTE's Neural Network Formation Assay for Mean Spike Duration, Shafer Lab (AID 2284051).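 For AC50: potency for a decrease in mean network spike duration versus DMSO.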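 Note: mean network spike duration pooled as area under curve over DIV 5 to 12 recordings.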 The method in brief: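 Rat cortical primary cultures, 48-well MEA (16 electrodes/well); compound from plating, renewed DIV 5, 9. Network spike duration (AxIS adaptive detector) recorded DIV 5/7/9/12, combined as trapezoidal AUC; loss direction vs DMSO.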

Experiment [7] can be described thus: CCTE_Shafer_MEA_dev_network_spike_duration_std: CCTE's Neural Network Formation Assay for Standard Deviation of Network Spike Duration, Shafer Lab (AID 2284052).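 Note: hits are decreases in network spike duration SD versus DMSO vehicle.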 The method in brief:
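Rat cortical cultures, 1.5 x 10^5 cells/well, exposed continuously from plating to DIV 12 with media/compound renewal at DIV 5, 9. Spontaneous activity recorded DIV 5/7/9/12, AxIS adaptive spike detector; AUC across days; negative direction vs DMSO.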

Experiment [8] is described as follows: CCTE_Shafer_MEA_dev_per_network_spike_spike_number_mean: CCTE's Neural Network Formation Assay for Mean Number of Spikes in a Network Spike, Shafer Lab (AID 2284053).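 For AC50: fitted as decrease in spikes per network spike relative to DMSO.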 The method in brief: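 Rat cortical primary cultures on 48-well MEA; compound from day 0, re-dosed with full media change DIV 5, 9. Recorded DIV 5, 7, 9, 12; spikes in 0.05 s window at network-spike peak ÷ total network spikes; AUC; loss vs DMSO.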

The nature of experiment [9]: CCTE_Shafer_MEA_dev_per_network_spike_spike_percent: CCTE's Neural Network Formation Assay for Percent of Spikes in a Network Spike, Shafer Lab (AID 2284054). A digest of the protocol: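 Metric: fraction of spikes falling in a 0.05 s window at network-spike peaks. Recordings were made on days 5, 7, 9 and 12 and collapsed by trapezoidal AUC. Cultures were rat cortical neurons on MEA plates, dosed continuously from plating, re-dosed at media changes.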

Structures are written as SMILES. Several values for one entry are separate records, joined by “and”; a condition that tells them apart may be missing. Equal entries are not always repeated. Some compounds were tested as several samples or in several runs, with calls that do not always agree. Activity calls are given as the source filed them. Rule for the calls, unless noted: active = hit-call score of the fitted dose curve at least 0.9, where 1 is the maximum; inactive = score below 0.9.

As for `CC(C)(C)c1ccc(O)c(C(C)(C)C)c1`, the AC50 in the experiment on DIO2 (gene 1734) was 159 µM (active).
Take `CN1CCN(c2ccccc2/C=C2\SCCN(c3ccc(Cl)c(Cl)c3)C2=O)CC1`: in the experiment on DIO2 (gene 1734), the AC50 is 104 µM (active).
With `CCCCCCCCCCCCc1ccccc1S(=O)(=O)O`, the AC50 with DIO2 (gene 1734) was 72.2 µM (active).
As for `c1ccc2cc3c(ccc4ccccc43)cc2c1`, the molecule was called inactive in [1], in experiment [2], in experiment [3], in [4], in experiment [6] and in [7]. In addition, the molecule was called inactive in experiment [8] and in [9]. The concentration at half-maximal activity (AC50) in experiment [5] was 10 µM (active); in the experiment on DIO2 (gene 1734) it was 70 µM (active).
With `c1ccc2c(c1)Cc1ccccc1-2`, the call in [1], in [2], in experiment [3], in [4], in experiment [5] and in [6] was inactive. In addition, the outcome in [7], in experiment [8] and in [9] was inactive.
In the case of `OCCC(F)(F)C(F)(F)C(F)(F)C(F)(F)C(F)(F)C(F)(F)C(F)(F)C(F)(F)F`, the call in experiment [1], in experiment [2], in [3], in [4], in experiment [6] and in [7] was inactive. Moreover, the molecule was classed as inactive in experiment [8] and in experiment [9]. Besides, the concentration at half-maximal activity (AC50) in [5] is 24.2 µM (active).
On to `CC1=C(/C=C/C(C)=C/C=C/C(C)=C/C(=O)O)C(C)(C)CCC1`, for which the outcome in [1], in experiment [2] and in experiment [8] was inactive. Further, the AC50 in experiment [3] was 0.319 µM (active); in experiment [4], 7.99 µM (active); in experiment [5], 24.1 µM (active); in the experiment with DIO2 (gene 1734) it was 60.4 µM (active); in experiment [6], 10.1 µM (active); in experiment [7], 2.98 µM (active). For the same molecule, in experiment [9], the AC50 was 26.9 µM (active).
Consider `OCCC(F)(F)C(F)(F)C(F)(F)C(F)(F)C(F)(F)C(F)(F)F`, for which the outcome in [1], in experiment [2], in experiment [3], in [4], in experiment [5] and in experiment [6] was inactive. Moreover, the molecule was called inactive in experiment [7], in [8] and in experiment [9].
Consider `CCCCCCCCCCCCN1CCCC1=O`, for which the AC50 in the experiment with DIO2 (gene 1734) is 138 µM (active).
On to `NC(=O)N(O)[C@@H]1C=C[C@H](Oc2cccc(Oc3ccc(F)cc3)c2)C1`, for which the AC50 in the experiment with DIO2 (gene 1734) is 36.5 µM (active).
As for `CC#C[C@]1(O)CC[C@H]2[C@@H]3CCC4=CC(=O)CCC4=C3[C@@H](c3ccc(N(C)C)cc3)C[C@@]21C`, the half-maximal activity concentration (AC50) in experiment [1] is 4.01 µM (active) and 5.66 µM (active); in experiment [2] it was 2.98 µM (active); in experiment [4], 8.75 µM (active); in experiment [5] it was 2.53 µM (active) and 22.2 µM (active); in experiment [6], 4.55 µM (active) and 21.8 µM (active); in experiment [7], 8.66 µM (active). The AC50 in experiment [8] was 1.38 µM (active) and 15 µM (active); in experiment [9], 3.55 µM (active) and 23.1 µM (active). The result in experiment [2], in experiment [3], in experiment [4] and in [7] was inactive.
Take `Cc1oc(-c2ccccc2)nc1CCOc1ccc(C[C@H](Nc2ccccc2C(=O)c2ccccc2)C(=O)O)cc1`: the AC50 in the experiment on DIO2 (gene 1734) is 46.1 µM (active).
In the case of `c1ccc2c(c1)ccc1ccccc12`, the outcome in experiment [1], in experiment [2], in [3], in [4], in [5] and in [6] was inactive. In addition, the outcome in [7], in experiment [8] and in experiment [9] was inactive.
Take `CCC(=C(c1ccc(O)cc1)c1ccc(OCCN(C)C)cc1)c1ccccc1`: the concentration at half-maximal activity (AC50) with DIO2 (gene 1734) was 35.2 µM (active).
`CCCCCCCCCCCCCC[N+](C)(C)C`: in the experiment with DIO2 (gene 1734), the half-maximal activity concentration (AC50) was 24.7 µM (active).
For `C=C(C)C(=O)OCCC(F)(F)C(F)(F)C(F)(F)C(F)(F)C(F)(F)C(F)(F)F`, the molecule was called inactive in experiment [1], in experiment [2], in [3], in experiment [4], in experiment [5] and in [6]. The outcome in [7], in experiment [8] and in experiment [9] was inactive.
For `CC(O)CO` (stereo not given), the outcome in experiment [1], in [2], in experiment [3], in [4], in [5] and in experiment [6] was inactive. Moreover, the call in [7], in experiment [8] and in experiment [9] was inactive.
Turning to `CC(=O)NC1(c2cccc(F)c2)CCN(CC[C@@]2(c3ccc(Cl)c(Cl)c3)CN(c3ccccc3)C(=O)CO2)CC1`, in the experiment on DIO2 (gene 1734), the AC50 was 82.6 µM (active).
With `ClC1=C(Cl)C(Cl)(Cl)C(Cl)=C1Cl`, the concentration at half-maximal activity (AC50) in the experiment with DIO2 (gene 1734) was 23.9 µM (active).
On to `CN1CCC[C@H]1c1cccnc1`, for which the result in experiment [1], in experiment [2], in experiment [3], in [4], in experiment [5] and in experiment [6] was inactive. Besides, the call in experiment [7] and in experiment [9] was inactive. For the same molecule, the AC50 in experiment [8] was 6.37 µM (active).
